Screening data: PubChem BioAssay, National Center for Advancing Translational Sciences (NCATS)
Pf Dd2 inh: Plasmodium falciparum Dd2 growth inhibition | P. falciparum Dd2 growth, SYBR Green, 72 h | Potency, µM (highest dose often 28.9 µM), for the others: at the top dose activity, negative = inhibition, usual class: inhibitors | 4.3% of 120,000 active | AID 1347417; active = well fitted inhibition curve with a large enough effect;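 also: plate controls were DMSO vehicle for no effect and reference drug for full effect; nearly all actives have a fitted effect of over 65% in size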
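Readout: SYBR Green fluorescence, 485 nm excitation, 535 nm emission, after ~16 h lysis at 37C. Before that, Dd2-infected red cells (2.5% hematocrit) grew 72 h with compound, 29 uM top final concentration.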
Numbers without * were called inactive; [ ] = remark or other dose. This is one part of a sample in which hits are shown more often than they occur. Potency is read from the fitted curve at half-maximal effect.

COc1ccc2[nH]cc(CCN=C(NC(=O)c3ccccc3C)Nc3nc(C)cc(C)n3)c2c1 was read as Pf Dd2 inh 8.9µM*.
For Cc1ccccc1C(=O)N1CCCN(c2nnc3ccc(Cl)cn23)CC1 the results were Pf Dd2 inh inactive.
Screening Cc1cccc(NC(=O)C2CCN(c3nnc(-n4c(C)ccc4C)s3)CC2)c1C returned Pf Dd2 inh inactive.
Screening CC(=O)N[C@@H]1C=C[C@@H](c2c(C)nn(-c3ccc(C)c(Cl)c3)c2C)C1 returned Pf Dd2 inh inactive.
Screening Cn1ncc2c(C(=O)NCCc3ccc(Cl)cc3)cc(C(C)(C)C)nc21 returned Pf Dd2 inh 46%.
`COCCOCC(=O)N1Cc2ccccc2OC2(CCN(C)CC2)C1` gave Pf Dd2 inh inactive.
CC1(C)[C@H]2CC[C@@H](CNC(=O)c3ccc(C(F)(F)F)cc3)[C@@H]1C2 was read as Pf Dd2 inh 10µM*.
Screening Cc1cc(C)cc(NC(=O)CSc2nc(-c3cccc(Cl)c3)nc3c2Cc2c(CO)cnc(C)c2O3)c1 returned Pf Dd2 inh -26%.
For CS(=O)(=O)NC[C@H]1Cn2c(-c3ccc(F)cc3)cnc2CO1 the results were Pf Dd2 inh -4%[44.1 µM].
For CN1C(=O)c2cccn2CC1C(=O)NCc1ccccc1 (stereo not drawn) the results were Pf Dd2 inh -12%.
For CCCc1cc(C(=O)N2CCC3(CC2)CC(=O)N(CCCOC)C3)n(C)n1 the results were Pf Dd2 inh 2%.
For c1ccc(Nc2cnc3ccc(N4CCOCC4)nn23)cc1 the results were Pf Dd2 inh inactive.
`O=C(O)CCCC(=O)N1Cc2ccccc2CC2(CCCN2Cc2ccccc2)C1` (stereo not drawn) gave Pf Dd2 inh -7%.
`CN1CCN(c2nc3c(c(=O)[nH]2)CCN(Cc2ccc(F)cc2F)CC3)CC1` gave Pf Dd2 inh 35%[5.79 µM].
CN(C)C[C@@H]1CN(S(C)(=O)=O)C[C@H]1NC(=O)c1ncccn1 was read as Pf Dd2 inh inactive.
Screening COc1cccc(C(=O)N2CCC(c3n[nH]c(=O)n3Cc3ccc(F)cc3)CC2)c1 returned Pf Dd2 inh -16%.
Screening CC(=O)N1CCC(C(=O)N[C@H](Cc2ccccn2)C2CC(O)C2)CC1 (stereo partly drawn) returned Pf Dd2 inh -13%.
For CN1CCCCC(CC(=O)Nc2ccc3c(c2)OCCO3)C1=O (stereo not drawn) the results were Pf Dd2 inh -18%.
For CS(=O)(=O)N[C@H]1CO[C@H]2[C@@H]1OC[C@@H]2Nc1nccc(-c2cccc(F)c2)n1 the results were Pf Dd2 inh 27%[44.1 µM].
`Cc1cc(Nc2cccc(F)c2)n2nc(-c3ccco3)nc2n1` gave Pf Dd2 inh -16%.
CCCNC(=O)N(C1CCOCC1)C1CCN(C(=O)c2ccsc2)CC1 was read as Pf Dd2 inh 4%.
For CCc1ccc(C2=CC(c3c(F)cccc3Cl)n3c(nc4ccccc43)N2)cc1 (stereo not drawn) the results were Pf Dd2 inh 24%.
Cc1oc(-c2ccc(C(=O)Nc3cccc(C(F)(F)F)c3)cc2)nc1CSc1ccccc1 was read as Pf Dd2 inh 11µM*.
`CCc1cc(N2CCCC(C(=O)c3sccc3C)C2)ncn1` (stereo not drawn) gave Pf Dd2 inh inactive.
CN1C(=O)C2(CCN(C(=O)CCC3CCCC3)CC2)c2ccccc21 was read as Pf Dd2 inh 5.6µM*.
Screening COc1ccc(-c2nc3n(n2)C(=O)CC(c2ccc(Cl)cc2)S3)cc1 (stereo not drawn) returned Pf Dd2 inh 39%.
For CNC(=O)[C@@H]1CN(C(=O)c2cc(Cl)ccc2F)C[C@H]1COC the results were Pf Dd2 inh 1%.
For CCOC(=O)CC1(NC(=O)N2CCc3c(nc(-c4ccccc4)[nH]c3=O)C2)CCCCC1 the results were Pf Dd2 inh -7%.
For CCC(Nc1ccc(-c2nc(-c3ccco3)no2)cc1[N+](=O)[O-])c1ccccc1 (stereo not drawn) the results were Pf Dd2 inh 10µM*.
CCn1ncc(CN2C[C@@H](CO)[C@H](NC(C)=O)C2)c1C was read as Pf Dd2 inh 47%.
Screening Cc1cnc(CCNC(=O)Nc2ccc3c(c2)OCCO3)n1C1CC1 returned Pf Dd2 inh -16%.
`O=C(Nc1ccc(F)c(Cl)c1)c1cc(S(=O)(=O)N2CCCc3ccccc32)ccc1F` gave Pf Dd2 inh 10µM*.
For COc1ccc(-c2n[nH]c3c2CC(=O)N(Cc2ccccn2)C3)cn1 the results were Pf Dd2 inh 7%[44.1 µM].
Cc1scc(CN2CCN(c3ccc(F)cc3)CC2)c1C was read as Pf Dd2 inh -16%.
`CC1=NOC2(CCN(Cc3ccc(C(F)(F)F)cc3)C2)C1` (stereo not drawn) gave Pf Dd2 inh inactive.
CCOC(=O)c1ccc(NC(=O)c2cn(-c3ccccc3)nc2-c2ccc(Br)cc2)cc1 was read as Pf Dd2 inh 1%.
`O=C(O)C[C@@H]1CCN(C(=O)Nc2ccccc2)C[C@@H]1CCN1CCCCC1` gave Pf Dd2 inh 5%[44.1 µM].
COc1cccc(S(=O)(=O)N2CC(F)(F)C[C@H]2c2nnc(C)o2)c1 was read as Pf Dd2 inh 47%.
For CC(C)NC(=O)c1ccccc1OCC1CCCN(C2CCCC2)C1 (stereo not drawn) the results were Pf Dd2 inh -6%.
Screening O=C(c1ccc2cc[nH]c2c1)N1CCC2(CC1)CC(Cc1cccc(F)c1)CCO2 (stereo not drawn) returned Pf Dd2 inh inactive.
Cc1cccc(C)c1NC(=O)Cn1nc2n(c1=O)CCCCC2 was read as Pf Dd2 inh 2%.
`CCc1ccc2oc(C(=O)NCC(c3ccc(Cl)cc3)N3CCOCC3)c(C)c2c1` (stereo not drawn) gave Pf Dd2 inh 11µM*.
For Cc1ccccc1-c1noc(CCC(=O)N2CCC3(CCCNC3)C2)n1 (stereo not drawn) the results were Pf Dd2 inh -25%.
Screening Cc1ccc(NC(=O)c2cnc(N3CCCCC3)c3ccccc23)cc1Cl returned Pf Dd2 inh -22%.
CNC(=O)[C@@H]1C[C@@H](n2cc(CN(C)C(=O)Nc3ccc(F)cc3)nn2)CN1 was read as Pf Dd2 inh -3%.
For CCOC(=O)c1[nH]c2c(c1Cc1ccccc1OC)C(=O)CC(c1ccccc1)C2 (stereo not drawn) the results were Pf Dd2 inh 11µM*.
`Cn1cc([C@@H](NC(=O)C2CCN(Cc3ccco3)CC2)C2CC(O)C2)cn1` (stereo partly drawn) gave Pf Dd2 inh 1%.
Screening CC(=O)N1CC[C@H](c2nnc(-c3cccnc3)o2)C1 returned Pf Dd2 inh 12%[44.1 µM].
COc1ccc(OC)c(NC(=O)c2c(NCc3ccc(OC)c(OC)c3)sc3c2CCC3)c1 was read as Pf Dd2 inh 7.9µM*.
`O=c1[nH]c(C2CCN(Cc3cccs3)CC2)nc2ccc(F)cc12` gave Pf Dd2 inh -6%.
`COc1cccc(CCC(=O)N2CCC3(CC2)N=C(c2ccccc2)NO3)c1` gave Pf Dd2 inh 11µM*.
